Compound activity deposited in PubChem BioAssay by National Center for Advancing Translational Sciences (NCATS).
The list is not random: actives were taken first. Their share in the collection is about 1.7%.
ERK AVP block: qHTS Assay for Inhibitors of the ERK Signaling Pathway using a Homogeneous Screening Assay; HEK293-V1b, vasopressin-stimulated pERK AlphaScreen; Potency, µM (top dose mostly 57.5 µM), usual class: inhibitors; hit rate 0.99% among 72,000; AID 995, 2007; also: nearly all actives have a fitted effect of over 55% in size
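HEK293 cells stably expressing V1b receptor, preincubated 30 min at 37 °C with compound, then stimulated 5 min with 25 nM vasopressin. Phospho-ERK by AlphaScreen SureFire after 5 h RT; normalized to DMSO and vasopressin; AC50 by Hill fit.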
Caspase-1 inhib: qHTS Assay for Allosteric/Competitive Inhibitors of Caspase-1; Potency, µM (top dose mostly 57.5 µM), most hits filed as inhibitors; P29466; hit rate 0.03% among 75,000; Caspase-1 enzyme, Ac-WEHD-AFC fluorogenic rate
15-hLO-2 inh: qHTS Assay for Inhibitors of 15-hLO-2 (15-human lipoxygenase 2) | Polyunsaturated fatty acid lipoxygenase ALOX15B (Homo sapiens), O15296 | hit rate 0.56% among 110,000 | purified 15hLO-2, xylenol orange hydroperoxide absorbance | Potency, µM (top dose mostly 57.1 µM), hits mostly inhibitors; also: nearly all actives have a fitted effect of over 60% in size
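Purified human 15hLO-2 (50 nM final) preincubated with compounds 15 min at room temperature in 25 mM Hepes pH 7.5, 0.01% Triton X-100, then 45 uM arachidonic acid added for 90 min; hydroperoxide detected via ferrous/xylenol orange, 573/405 nm absorbance ratio.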
ALOX15 inhib: qHTS Assay for Inhibitors of 15-hLO (15-human lipoxygenase); Polyunsaturated fatty acid lipoxygenase ALOX15 (Homo sapiens), P16050; purified 15hLO-1, xylenol orange hydroperoxide absorbance; Potency, µM (titrated, usually from 57.1 µM), most hits filed as inhibitors; hit rate 1.4% among 74,000; AID 887, 2007; also: nearly all actives have a fitted effect of over 55% in size
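40 nM 15hLO-1 + cpd, 15 min RT; start w/ 50 uM AA (final), 6 min RT; stop/detect w/ 200 uM XO + 300 uM Fe(II) in 50 mM H2SO4, 30 min; A573/A405. Buffer 25 mM Hepes pH 7.5, 0.01% Triton X-100. No-enzyme wells as negative control.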
Caspase-7 inhib: qHTS Assay for Allosteric/Competitive Inhibitors of Caspase-7; recombinant caspase-7, Ac-DEVD-AFC fluorescence rate; Potency, µM (doses to about 57.5 µM), hits mostly inhibitors; hit rate 0.02% among 75,000; active = well fitted inhibition curve with a large enough effect in the main read-out, with a control signal flat, not every such curve was filed as active; inconclusive = small, poorly fitted or top-dose-only effect, or a change in a side signal
Numbers stand for hits; – = inactive; ? = inconclusive; · = not tested or not shown; ! = not active in a repeat; [ ] = another dose, or the depositor's remark. Unless noted, calls follow the shape of the dose curve; as a rule, active = well fitted curve in the direction sought with a large enough effect; inconclusive = small, poorly fitted or top-dose-only effect, or another doubt; inactive = no such curve, though single readings can be large; an effect the other way counts as inactive or inconclusive.

SMILES	ERK AVP block	Caspase-1 inhib	15-hLO-2 inh	ALOX15 inhib	Caspase-7 inhib
O=C(Oc1ccc(-c2cn3c(n2)SCC3)cc1)c1ccccc1	16µM	–	–	–	–
COc1ccc(-n2c(=O)c(-c3cccs3)nc3cnc(N4CCN(C)CC4)nc32)cc1	–	·	–	–	?
CN1c2cccc3cccc(c23)N(C)C1(C)C	–	–	16µM	–	–
O=C1Nc2ccc(S(=O)(=O)N3CCCCCC3)c3cccc1c23	·	·	–	16µM	?
O=C1C(Cl)=C(N2CCCCC2)C(=O)N1c1ccccc1	–	–	–	16µM	–
COC(=O)CSc1nc2c(c(-c3ccco3)c1C#N)CCCC2	–	–	?	10µM	–
Cc1noc(C)c1C(=O)N1CCC2(CCCN(c3ncccn3)C2)CC1	–	–	–	–	–
COC1=Cc2c(ccc3ccc(=O)oc23)OC1(C)C	–	–	–	32µM	–
CC(=O)OC[C@@H]1O[C@@H](O/N=C2/C[C@@H](O)[C@@H](O)[C@@H]3[C@@H]4C(=O)N([C@@H](C)c5ccccc5)C(=O)[C@H]4CC[C@@H]23)[C@H](OC(C)=O)[C@H](OC(C)=O)[C@@H]1OC(C)=O	–[11.5 µM]	–[11.5 µM]	·	–[11.4 µM]	–[11.5 µM]
CCOC(=O)Cc1csc(NC(=O)CSc2ncnc3c2cnn3-c2ccc(OC)cc2)n1	5µM	–	–	–	–
COc1ccccc1NC(=O)N1CCCC1C(=O)Nc1ccc(NC(C)=O)cc1 (stereo unspecified)	?	–	–	–	–
COc1ccc(CC(=O)Nc2cccc(-c3nnc(-c4cccc(C)c4)o3)c2)cc1OC	3.2µM	–	–[2.29 µM]	–	–
O=C(Nc1cccc(-c2nc3cccnc3s2)c1)c1ccco1	–	–	–	–	–
O=c1cc(-c2ccccc2)oc2cc(O)c(O)cc12	–	·	?	16µM	?
COc1ccccc1C(=O)n1nc(-c2cccnc2)nc1N	–	–	·	–	–
CCN1CCN(Cc2ccc(NC(=O)Nc3ccccc3OC)cc2)CC1	–	–	–	3.16µM	–
O=C(O)[C@H]([C@H]1NCCS1)N1Cc2ccccc2C1	–[11.5 µM]	–[11.5 µM]	–[11.4 µM]	–[11.4 µM]	–[11.5 µM]
C=C1C(CCl)(CCl)C2(Cl)C(Cl)C(Cl)C1(Cl)C2(Cl)Cl (stereo unspecified)	–	–	–	–	–
COc1ccc(OC)c(N2C(=O)C(Cl)=C(N3CCCCC3)C2=O)c1	–	–	–	–[11.4 µM]	–
N#Cc1c(N)sc(=S)c2c1CCN(Cc1ccccc1)C2	–	·	–	–	13µM
O=c1cc(-c2ccccc2)oc2c(O)c(O)ccc12	?	–	?	5µM	–
O=C(NCCC1=CCCCC1)C1CCCN(S(=O)(=O)c2cccnc2)C1 (stereo unspecified)	–	–	–	–	–
CN(C)C[C@H]1CCC[C@@H](CN(C)C)C1=O	–[11.5 µM]	–[11.5 µM]	–[11.4 µM]	–[11.4 µM]	–[11.5 µM]
CO[C@H]1COC(=O)CCC[C@H](C)[C@@H](OC)COC(=O)C/C=C\[C@@H]1C	–[11.5 µM]	–[11.5 µM]	·	–[11.4 µM]	–[11.5 µM]
CCOC(=O)c1c(C)c2c(n1C)CCC/C2=N\O	3.2µM	–	–	–	–
SMILES	ERK AVP block	Caspase-1 inhib	15-hLO-2 inh	ALOX15 inhib	Caspase-7 inhib
CCCC(=O)Nc1nc2ccc(NC(=O)c3ccc(Br)o3)cc2s1	20µM	–	–	?	–
O=C(NCc1cccnc1)c1ccc(COc2ccc3c(c2)CCC3)o1	25µM	–	–	–	–
CCCn1c(-c2ccc(F)cc2)nc2c(N3CCN(C)CC3)nc(C)nc21	–	–	–	20µM	–
COc1ccc(F)cc1S(=O)(=O)Nc1ccccc1C(=O)O	·	–	·	–	–
O=S(=O)(c1ccccc1Cl)N1CCC(O)(c2ccc3c(c2)OCO3)CC1	32µM	–	–	–	–
COC(=O)C(C)Sc1nc2c(c(=O)[nH]c(=O)n2C)n1CCC(C)C (stereo unspecified)	32µM	–	·	–	–
COc1ccc(-c2nc3cnc(OC)nc3n(C3CC3)c2=O)cc1	–	–	–	–	–
